HCV inh = inhibitors of hepatitis C virus infection | 3.4% of 340,000 active | Potency, µM (series often up to 41.8 µM), for the others: at the top dose activity change, negative = inhibition, most hits filed as inhibitors | AID 651820 | Huh7.5.1 HCVcc-Cre infection, luciferase reporter, 44 h; further: potency means the concentration at half of the fitted maximal effect
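After 44 h co-culture of compound, cells and HCVcc-Cre (~0.5 moi), substrate is added for 15 min at room temperature and luciferase measured over 15 sec. Cells were seeded at 1,000/well and pre-cultured 4 h.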
Marburg entry inh = blocks Marburg virus binding to or entry into cells; Marburg virus pseudotyped entry inhibition, cell reporter; Potency, µM (top dose mostly 37.8 µM), without a hit: at the top dose activity change, negative = inhibition, actives largely listed as inhibitors; 1.8% of 300,000 active; AID 540276; calls by dose curve; tested in HEK293 cells; further: potency means the concentration at half of the fitted maximal effect
LASV entry inh = blocks Lassa virus binding to or entry into cells; 1.2% of 300,000 active; Potency, µM (series often up to 37.9 µM), without a hit: at the highest dose activity change, negative = inhibition, most hits filed as inhibitors; Lassa virus pseudotype entry inhibition, cell reporter; calls by dose curve; tested in HEK293 cells; further: potency means the concentration at half of the fitted maximal effect; nearly all actives have a fitted effect of over 50% in size
Giardia FBPA inh = Giardia lamblia aldolase inhibition. 0.71% of 290,000 active. A8B2U2. purified Giardia FBPA. Potency, µM (top dose mostly 59.6 µM), without a hit: top-dose activity, negative = inhibition, usual class: inhibitors; further: potency means the concentration at half of the fitted maximal effect; nearly all actives have a fitted effect of over 55% in size
Target sequence (A8B2U2 whole entry, looked up): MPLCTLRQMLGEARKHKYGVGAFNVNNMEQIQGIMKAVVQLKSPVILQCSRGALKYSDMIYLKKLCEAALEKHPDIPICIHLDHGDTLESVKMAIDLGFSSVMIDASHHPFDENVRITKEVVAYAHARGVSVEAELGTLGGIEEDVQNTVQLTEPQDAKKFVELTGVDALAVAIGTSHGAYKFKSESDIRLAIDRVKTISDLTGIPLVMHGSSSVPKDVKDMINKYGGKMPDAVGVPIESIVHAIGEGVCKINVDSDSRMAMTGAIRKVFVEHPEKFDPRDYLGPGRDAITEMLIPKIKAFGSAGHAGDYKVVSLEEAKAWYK
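Giardia FBPA (40 nM reagent) was preincubated 10 min at RT with compound (up to 57.5 uM final), then substrate plus GAPDH/TPI/NAD/arsenate coupling system with diaphorase/resazurin was added; resorufin fluorescence (525/598 nm) was read after 20 min.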
HCMV inh = inhibitors of human cytomegalovirus. activity change, negative = inhibition, % at 57.5 µM. HFF cells, HCMV-luciferase reporter, 72 h; hits give low values. 4.5% of 410,000 active; in the data active means activity change below about -60%; inconclusive means no clear call, values can overlap the other calls; inactive means above about -39%
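Human foreskin fibroblasts infected with luciferase-reporter HCMV at MOI 1 PFU/cell, compounds at two doses. Luciferase measured 72 h post infection; normalized to buffer-only basal and Salinomycin (10uM) controls.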
FMDV antiviral = antivirals against foot and mouth disease virus; FMDV antiviral cell-based qHTS; Potency, µM (top dose mostly 57.9 µM), for inactives: at the top dose activity change, negative = inhibition, usual class: inhibitors; 1.2% of 410,000 active; AID 1159524; calls by dose curve; tested in HEK293T cells; further: read-out not given here; potency means the concentration at half of the fitted maximal effect; nearly all actives have a fitted effect of over 45% in size
The depositor's hits bear a star; ? = inconclusive; nt = not tested or not shown; + = active, no number; [ ] = dose if it differs, or a comment. An excerpt weighted towards active compounds, which were near 8.3% of everything screened. Unless noted, the call rests on the fitted dose curve; in most records, active means well fitted curve in the direction sought with a large enough effect; inconclusive means small, poorly fitted or top-dose-only effect, or another doubt; inactive means no such curve, though single readings can be large; an effect the other way counts as inactive or inconclusive. On the % scale 0 is the no-effect control and ±100 the full control effect.

SMILES	HCV inh	Marburg entry inh	LASV entry inh	Giardia FBPA inh	HCMV inh	FMDV antiviral
Cc1cccn2cc(COc3ccc(-c4ccccc4)cc3)nc12	?	?	?	8%	-90*	5%
COC(=O)C1OC(=O)C2O[C@@]23[C@]2(C)C(OC(C)=O)CC4C(C)(C)C(=O)CC[C@]4(C)C2CC[C@@]13C (some centres undefined)	nt	nt	nt	6%	nt	-7%
CN(Cc1ccccc1)C(=O)COC(=O)c1ccccc1NS(=O)(=O)c1cccc(N)c1	-2%	-6%	-7%	20%	30	13%
O=C(Nc1ccc(C(=O)N2CCN(c3ccccc3F)CC2)cc1)c1nsc2ccccc12	nt	nt	?	nt	-26	-12%
CN1[C@@H]2CC[C@H]1CC(O[C@@H](c1ccccc1)c1ccc(Cl)cc1)C2 (some centres undefined)	nt	3.2µM*	nt	-4%	nt	-21%
CN(C)C(=O)CCc1ccc2c3c([nH]c2c1)[C@]1(C)[C@@H](C(=O)N2CCCCC2)C[C@H](CC(=O)NCC24CC5CC(CC(C5)C2)C4)C(=O)N1CC3	-22%	0%	nt	nt	-90*	-26%
CCN(CC)S(=O)(=O)c1ccc(N2CCOCC2)c(NC(=O)c2ccc(F)cc2)c1	-11%	24%[46.1 µM]	-20%	1%	-16	-1%
COc1cc(OC)c2c(-c3cccc(-c4sccc4C(C)=O)c3)cc(=O)oc2c1	3.2µM*	nt	nt	2%	-79*	0%
c1cncc(-c2nc(NCCN3CCOCC3)c3ccccc3n2)c1	nt	nt	nt	-6%	nt	-2%
CCCCC(=O)NC(c1ccc([N+](=O)[O-])cc1)c1c(O)ccc2ccccc12 (centres undefined)	?	?	?	?	-99*	20µM*
COC(=O)C1=C(C)N(Cc2ccc(C(F)(F)F)cc2)C(=NCC2CC2)NC1c1cccc(Cl)c1 (centres undefined)	nt	nt	nt	nt	-102*	nt
Cc1ccc2c(Cl)cc(Cl)c(OCC(=O)NC(C)(C)C)c2n1	22µM*	nt	nt	-8%	4	-37%
Cc1ccc(S(=O)(=O)/N=C2\C(=O)c3ccccc3C([O-])=C2n2cc[n+](CCC(C)C)c2)cc1	18µM*	?	-16%	-25%	nt	nt
O=C1/C(=C/N(C(=O)c2ccco2)c2ccc(Cl)cc2)Sc2ccccc21	-8%	?	?	0%	nt	?
Cc1nc2ccccc2c(=O)n1NC(=O)c1c(O)c2c(n(CC(C)C)c1=O)CCCC2	?	?	4%	4%	?	-25%
COc1ccc(S(=O)(=O)Nc2cccc(-c3ccc(N4CCCC4)nn3)c2)c(OC)c1	nt	nt	-6%[46.1 µM]	nt	-5	33%
O=C1N/C(=C\c2ccc(O)cc2)C(=O)c2ccccc21	11µM*	?	?	?	nt	?
CC(NNC(=S)N1CCCCCC1)c1ccc2ccccc2n1 (centres undefined)	nt	nt	nt	nt	-94*	57%
COc1ccc(-c2coc3cc4oc(=O)cc(C)c4cc23)cc1F	?	?	?	nt	-63*	4%
COCCn1c(=O)c(-c2ccc(Cl)cc2)nc2cnc(OC)nc21	nt	nt	nt	-13%	nt	-14%
CC(=O)c1c(N2CCCC2)nc(=S)n(-c2ccccc2)c1C	-4%	-24%	1%	-16%	-74*	nt
CCOC(=O)[C@@H]1[C@H]2COc3cc(OC)ccc3[C@@H]2N2C(=O)N(c3ccc(C(F)(F)F)cc3)C(=O)[C@@]12C	-13%	nt	nt	-11%	-34	-16%
CCOC(=O)c1c(NC(=O)C(Sc2ccccc2)c2ccccc2)sc(C(N)=O)c1C (centres undefined)	?	-30%	?	-8%	17	?
CN1C(=O)N(c2ccccc2)[C@@H](Nc2nncs2)C1(C)C	nt	0%	nt	nt	nt	nt
CCOC(=O)C1=C(CN2CCN(c3cc(C)ccc3C)CC2)NC(=O)NC1c1ccc(Cl)cc1 (centres undefined)	nt	?	?	nt	-80*	0%
Cc1ccc(NC(=S)N2CCN(Cc3ccccc3)CC2)cc1	-13%	-26%[46.1 µM]	-10%[46.1 µM]	2%	-36	14%
O=C(CN1CCN(c2cccc(C(F)(F)F)c2)CC1)NCc1ccccc1	8%	3%	8.9µM*	-12%	6	-25%
Oc1cccc(C=Nc2cccc3ccccc23)c1O	-10%	?	?	?	89	6%
O=C(Nc1cccc(C(F)(F)F)c1)Nc1cccs1	nt	-13%[46.1 µM]	nt	nt	-80*	-9%
CC(C)NC(C)Cc1ccc(I)cc1 (centres undefined)	?	16µM*	9%	-4%	-33	-21%

From PubChem
